Measurements: the supplement of paper PMC8877412
± gives the uncertainty stated by the source.

Test system: NCC-PMP1-C1
Experiment: cell viability relative to DMSO control; higher = less growth inhibition
Settings: 10 µM; 72 h
Description: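 NCC-PMP1-C1 pseudomyxoma peritonei cells were seeded in 384-well plates coated with Matrigel and MEF (1e4 cells). Viability was read after 72 h by CCK-8 and expressed as % of the DMSO control, mean ± SD of duplicates.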

SMILES | cell viability [%]
O=C1c2c(O)ccc(O)c2C(=O)c2c(NCCNCCO)ccc(NCCNCCO)c21 [Mitoxantrone 2HCl] | 2.67 ± 1.1
CCS(=O)(=O)N1CCN(c2ccc(Nc3ncc(C(N)=O)c(NC4CC4)n3)cc2)CC1 | 71.8 ± 3.5
Cc1nc(Nc2ncc(C(=O)Nc3c(C)cccc3Cl)s2)cc(N2CCN(CCO)CC2)n1 [Dasatinib] | 26.3 ± 4.4
COc1cc2nccc(Oc3ccc(NC(=O)NC4CC4)c(Cl)c3)c2cc1C(N)=O [Lenvatinib (E7080)] | 69.6 ± 2
Cc1cn(-c2cc(NC(=O)c3ccc(C)c(Nc4nccc(-c5cccnc5)n4)c3)cc(C(F)(F)F)c2)cn1 [Nilotinib (AMN-107)] | 70.1 ± 16
CO[C@H](C(=O)[C@@H](O)[C@@H](C)O)[C@@H]1Cc2cc3cc(O[C@H]4C[C@@H](O[C@H]5C[C@@H](O)[C@H](O)[C@@H](C)O5)[C@H](O)[C@@H](C)O4)c(C)c(O)c3c(O)c2C(=O)[C@H]1O[C@H]1C[C@@H](O[C@H]2C[C@@H](O[C@H]3C[C@](C)(O)[C@H](O)[C@@H](C)O3)[C@H](O)[C@@H](C)O2)[C@H](O)[C@@H](C)O1 [Mithramycin A] | 7.11 ± 5.3
C[C@@H](CN1CC(=O)NC(=O)C1)N1CC(=O)NC(=O)C1 [Dexrazoxane] | 94.8 ± 15
Cc1c2oc3c(C)ccc(C(=O)N[C@@H]4C(=O)N[C@H](C(C)C)C(=O)N5CCC[C@H]5C(=O)N(C)CC(=O)N(C)[C@@H](C(C)C)C(=O)O[C@@H]4C)c3nc-2c(C(=O)N[C@@H]2C(=O)N[C@H](C(C)C)C(=O)N3CCC[C@H]3C(=O)N(C)CC(=O)N(C)[C@@H](C(C)C)C(=O)O[C@@H]2C)c(N)c1=O [Actinomycin D] | 8.77 ± 0.95
